Assay outcomes from PubChem.
Shown are actives, neighbours in structure and some others; about 12% of the full set was active somewhere.
Shiga inhibitor: blocks Shiga toxin action in Vero cells. Vero cells, Shiga toxin protein synthesis inhibition reporter. inhibition, % at 38.7 µM. hit rate 9.2% among 290,000. AID 2315; in the data active means inhibition mostly above about 28%, no sharp cut-off; inactive means mostly below about 43%; further: 0% is about no effect
Cycloheximide cs: counter-screen hit for Shiga toxin inhibitors, cycloheximide | hit rate 12% among 300,000 | max response, % | AID 2314 | cell reporter, cycloheximide protein synthesis inhibition counterscreen; in the data active means max response mostly above about 13%, no sharp cut-off; inactive means mostly below about 14%; further: read at 38.3 µM for the half of the compounds with a filed dose; 0% is about no effect
NS1 function inh: influenza NS1 inhibition | Potency, µM (titrated, usually from 46.1 µM), inactives show at the highest dose activity, positive = more growth | hit rate 0.4% among 270,000 | AID 2326; further: potency means the concentration at half of the fitted maximal effect; actives are rising curves; nearly all actives have a fitted effect of over 50% in size
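In this qHTS, NS1 from influenza A is expressed in budding yeast, where it slows growth. Cells are switched from glucose to 2% galactose medium (pH 6.0, -URA), treated with compound, and growth recovery is read at OD600.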
SARS PLpro yeast: SARS-CoV PLP inhibition in yeast; hit rate 0.19% among 330,000; S. cerevisiae expressing SARS-CoV PLpro, growth rescue; Potency, µM (series often up to 32.9 µM), without a hit: at the highest dose activity, positive = growth rescue, usual class: activators; further: potency means the concentration at half of the fitted maximal effect; 0% is about no effect; nearly all actives have a fitted effect of over 55% in size
Starred values were filed as active, the others as inactive; i = inactive; ? = inconclusive; . = no result shown. Unless noted, the call rests on the fitted dose curve.

SMILES	Shiga inhibitor	Cycloheximide cs	NS1 function inh	SARS PLpro yeast
Cc1csc(NC(=O)c2cc(C)nc3ccccc23)n1	-7	-2	.	0%
CCOC(=O)Cc1nnc(-c2ccccc2)o1	36	22*	-2%	-3%
O=C1C[C@H]2OCC=C3CN4CC[C@@]5(C(=O)O)[C@H](N1)C2[C@H]3C[C@H]45 (stereo not given in full)	.	.	1%	.
COc1ccc(C(=O)NC(=S)NNC(=O)c2ccco2)cc1	22	27*	-94%	-2%
O=C(Nc1ccccc1)O/N=C/c1ccncc1	38	17*	-5%	0%
Clc1ccc(Cl)c(-c2nc(-c3ccncc3)no2)c1	.	-2	8%	0%
Cc1ccccc1C(=O)N1CCC(C(=O)NC2CCCCC2)CC1	-2	-1	-6%	1%
Fc1ccc(-c2cn3ccccc3n2)cc1	77	34*	-14%	-13%
CN(c1ccccc1)c1ccc(/C=C(\CCC(=O)O)c2nc3ccccc3s2)cc1[N+](=O)[O-]	21	16*	9%	8%
CN(c1cccc(NC(=O)COc2ccc(Cl)cc2Cl)c1)S(C)(=O)=O	54*	19*	-7%	6%
O=C(CN1CCN(c2ccc(O)cc2)CC1)Nc1ccccc1C(=O)NCCc1ccccc1	.	.	.	-2%
COc1ccc2nc(NC(=O)C3=NN(c4ccccc4)C(=O)CC3)sc2c1	27	18*	6%	-2%
CCn1c(SCC(=O)c2ccc3c(c2)OCCO3)nnc1-c1ccco1	8	15*	-10%	-10%
O=C1N/C(=C/c2ccc(N3CCOCC3)o2)C(=O)N1c1ccccc1	14	20*	-11%	-36%
C/C(=N\N1CCCCC1)c1ccccc1O	1	-1	2%	0%
O=C(O)CCSc1nnc(CNc2ccc(Cl)cc2)n1Cc1ccccc1	-2	-3	12%	-5%
Cc1ccc(NC(=O)CCc2nnc3ccc(N4CCC5(CC4)OCCO5)nn23)cc1F	-7	1	-4%	-3%
COc1ccccc1/C=C/C(=O)Nc1ccc(N2CCOCC2)cc1	25	4	.	-5%
O=C(COC(=O)[C@H](Cc1ccccc1)NC(=O)c1ccco1)NCc1ccccc1	-11	-2	-14%	3%
NNC(=O)c1ccc(COc2ccc3ccccc3c2)o1	34*	19*	15%	0%
CC(C)(C)NC(=O)c1ccc(COc2ccc(Cl)cc2Cl)o1	19	-2	-11%	-5%
COc1ccc(C(=O)/C=C2\Sc3ccccc3N2C)cc1	47	35*	3%	-1%
CN(C)CCn1c2ccccc2c2nc3ccc([N+](=O)[O-])cc3cc21	39*	16*	3%	0%
O=C(COc1ccc(NC(=O)c2cccs2)cc1)c1ccc(F)cc1	4	-1	7%	-4%
COC(=O)c1ccc(/C(O)=C(\C#N)c2nc3ccccc3s2)cc1	26	20	-54%	-8%
SMILES	Shiga inhibitor	Cycloheximide cs	NS1 function inh	SARS PLpro yeast
Cc1cc(C)nc(N/N=C/c2ccc(Cl)cc2)n1	32	13*	12%	0%
CCCCC12CN3CCN(CC(C3)/C1=N\NC(=O)c1ccccc1N)C2	83*	46*	18%	1%
CCCC(=O)NC(c1ccco1)c1cc(Cl)c2cccnc2c1O (stereo not given)	-25	-3	-170%	-28%
Cc1c(C(=O)O)sc2nc(/C=C/c3cccc(O)c3)[nH]c(=O)c12	29	-1	2%	-3%
CC(=O)Nc1nnc(SCc2ccc(F)cc2)s1	23	39*	-13%	2%
O=[N+]([O-])c1ccc(O)c(C=Nc2ccc3c(c2)OCCO3)c1	108*	112*	-14%	-49%
CCCOc1ncnc2c1[nH]c1ccc(OC)cc12	68*	49*	-4%	-1%
O=C(Nc1ccc(C(=O)Oc2ccccc2)c(O)c1)c1ccco1	131*	55*	-53%	-16%
Cn1c2ccccc2c(=O)c2ccc(C#CC3(O)CCCCC3)cc21	41*	35*	-30%	-13%
CC(=O)c1cccc(NC(=O)NN2CCN(C)CC2)c1	-13	-2	5%	-2%
CCOC(=O)c1[nH]c(C)c(C(=O)Nc2ccc(C)c(Cl)c2)c1C	8	9.0*	-5%	0%
COc1cccc(OC)c1C(=O)NC(=O)NNc1cc(C(F)(F)F)cc(C)n1	7	-3	11%	-1%
CCN(CC)CCC(C)OC(=O)c1ccc(O)cc1O (stereo not given)	-35	-2	1%	22%
COc1ccc(OCC(=O)Nc2ccc(-c3nc4cc(C)c(C)cc4o3)cc2)cc1	98*	51*	.	.
O=C(CSc1n[nH]c(-c2ccccc2)n1)c1ccccc1	71*	52*	-18%	-21%
O=C(Cn1cnc([N+](=O)[O-])n1)N/N=C/c1ccc2ccccc2c1	7	0	-10%	-4%
Cc1ccc(NS(=O)(=O)N2CCOCC2)c(C)c1	-10	-3	12%	4%
Cn1c(=Nc2ccccc2)sc2ccccc21	82	36*	-13%	-4%
Nc1sc(-c2ccccc2)c(Cc2ccccc2)c1C(=O)O	-15	-3	.	1%
COc1ccccc1NC(=O)CSc1nnc(-c2ccccn2)n1Cc1ccco1	13	-5	-10%	12%
CCOC(=O)C1CCCN(C(=O)c2ccc3oc(Cc4ccccc4)nc3c2)C1 (stereo not given)	76*	48*	-47%	-7%
C/C(N)=C(/C#N)C(=O)COC(=O)c1cccc(O)c1	97*	17	.	0%
FC(F)Oc1ccc(NC(=S)N2CCc3ccccc32)cc1	78*	36*	-2%	12%
COc1ccc(CCC(=O)NNC(=O)Nc2cccc(Cl)c2)cc1	-4	9	13%	1%
COc1cc(/C=C/C(=O)c2c(O)cc(C)oc2=O)cc(OC)c1O	-4	1	1%	3%
SMILES	Shiga inhibitor	Cycloheximide cs	NS1 function inh	SARS PLpro yeast
Brc1ccc(CNc2cc3c(cc2Br)OCCO3)cc1	40	20	.	-17%
Cc1ccc(SCc2nc(-c3cccnc3)no2)cc1	53*	21*	-13%	-6%
CNC(=O)c1cccc(NC(=O)CCCNC(=O)c2ccc(Cl)cc2)c1	-5	-4	5%	0%
CN(C)c1ccc(N=Nc2cccc3ccoc23)cc1	137*	56*	-19%	-4%
CC(=O)c1sc(NCCOc2ccc(C)cc2)nc1C	60*	28*	.	0%
Cn1c(NC(=O)c2ccc(F)cc2)nc2ccccc21	40*	31*	-32%	-2%
COc1cc(NC(=O)COc2ccc(-n3ccnc3)cc2)cc(OC)c1	21	6	.	0%
CN(C)c1ccc(N=c2sc3ccccc3n2C)cc1	89*	54*	5%	-17%
Cc1ccc(-c2csc(NC(=S)NC(=O)c3ccco3)n2)cc1	-3	-3	5%	6%
COc1ccc(-c2sc3ccccc3c2-c2ccc(O)cc2)cc1	.	.	.	-9%
CCOC(=O)c1c(C)[nH]c(C)c1C(=O)COC(=O)c1ccc(Cl)nc1	.	.	.	1%
O=C(NC1=NCCS1)c1cccc2ccccc12	41	26*	.	-26%
C/C(=N\NC(=O)c1ccccc1)c1ccc(-n2ccnc2)cc1	60*	37*	1%	4%
C=CCn1c(COc2ccccc2F)nnc1SCC(=O)Nc1cc(C)on1	-11	1	2%	1%
O=C(NCc1ccc(F)cc1)C1CCN(S(=O)(=O)c2ccc(Br)s2)CC1	37*	15*	-3%	-2%
Nc1nc(SCC(=O)c2ccc(Oc3ccccc3)cc2)n[nH]1	37	29*	-5%	-13%
O=C(Nc1cccc(/C=C/c2nc3ccccc3c(=O)[nH]2)c1)c1ccccc1Cl	39	11*	-1%	-2%
